Active and inactive are the calls of the source.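 The calls were made as follows, unless noted: active = NADPH fluorescence slope more negative than the mean of all samples by about 3 SD, 99.7% confidence; inactive = the rest.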

In one assay the target is Voltage-gated potassium channel subunit beta-2 (Rattus norvegicus) (UniProt P62483). The assay can be described thus: KvBeta enzyme negative modulators, primary screen, biochemical, NADPH fluorescence (AID 622;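 active = fluorescence slope higher than the sample average by over 3 SD, cut at about -0.22 in these data, passing the limit was not always enough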;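 also: slope of raw intensity against log time taken from 70 to 1610 s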). As to conditions: recombinant KvBeta, 4-cyanobenzaldehyde reduction, at 10 µM, hits give high values.
Chain of Voltage-gated potassium channel subunit beta-2 (Rattus norvegicus) (P62483 whole entry, looked up): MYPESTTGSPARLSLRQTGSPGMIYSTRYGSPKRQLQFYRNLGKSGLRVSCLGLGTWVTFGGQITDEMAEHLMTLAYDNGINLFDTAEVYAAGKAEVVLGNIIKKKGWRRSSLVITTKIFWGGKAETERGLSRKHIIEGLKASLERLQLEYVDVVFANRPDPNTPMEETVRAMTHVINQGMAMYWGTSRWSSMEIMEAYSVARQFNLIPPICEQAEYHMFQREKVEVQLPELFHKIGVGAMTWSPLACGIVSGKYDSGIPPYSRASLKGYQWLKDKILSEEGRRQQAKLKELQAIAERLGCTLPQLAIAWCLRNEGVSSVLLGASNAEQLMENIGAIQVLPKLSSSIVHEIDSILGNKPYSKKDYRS
As to `C[C@@H]1C[C@H](O)c2cc(Cl)ccc2N1`, the fluorescence slope was -0.594 (inactive).
As for `Cc1cccc(C)c1OCc1nnc(SCC(=O)Nc2ccccc2F)o1`, the fluorescence slope is -0.558 (inactive).
The same measure, in the same setting: the same measure for `COc1cc2c(=O)nc3n(c2cc1OC)C(c1ccccc1)N=C(N)N3` (stereo not drawn): -0.312 (inactive); for `CC(=O)N1CCN(S(=O)(=O)c2cccc(C(=O)Nc3ccc4c(c3)CCC4)c2)CC1`: -0.385 (inactive).
Same read-out and setting: then `Cn1c(=O)c(=O)n(C)c2cc(S(=O)(=O)N3CCCCC3)ccc21`, with -0.426 (inactive); and `O=C(COC(=O)C12CC3CC(CC(O)(C3)C1)C2)N1CCN(S(=O)(=O)c2ccc(Cl)cc2)CC1`, with -0.33 (inactive).
On the same count and under the same terms, then `O=S(=O)(c1ccc(S(=O)(=O)N2CCN3CCCC3C2)cc1)N1CCCC1` (stereo not drawn), with -0.359 (inactive).
On to `CC(C)CC1NC(=O)N(CC(=O)N2CCN(S(=O)(=O)c3ccc(Cl)cc3)CC2)C1=O` (stereo not drawn), for which the fluorescence slope was -0.416 (inactive).
Still for that read-out and setting: then `CCN(C1CCCCC1)S(=O)(=O)c1ccc(S(=O)(=O)N2CCN(CCC#N)CC2)cc1`, with -0.584 (inactive); and `C=CCOc1nc2c(c(=O)n(C)c(=O)n2C)n1C`, with -0.444 (inactive).
Still for that read-out and setting: then `Cn1nnnc1SCC(=O)N1CCN(c2cccc(Cl)c2)CC1`, with -0.619 (inactive).
Same read-out and setting: the same measure for `Cn1c(=O)[nH]c(=O)c2c1ncn2CCN1CCOCC1`: -0.512 (inactive).
Take `Cc1cnn(Cc2ccccc2)c1N`: the fluorescence slope is -0.6 (inactive).
Take `CCOc1ccc(-c2nc(C#N)c(NCc3ccc4c(c3)OCO4)o2)cc1`: the fluorescence slope was -0.581 (inactive).
Still for that read-out and setting: the same measure for `N[C@@H](Cc1ccccc1)c1nnc2sc(SCc3ccccc3)nn12`: -0.43 (inactive); for `CCOC(=O)c1cc2sc(C)cc2n1C(C)C(=O)OCC` (stereo not drawn): -0.607 (inactive).
As to `CCn1nnc(NC(=O)c2ccccc2Br)n1`, the fluorescence slope was -0.385 (inactive).
Same read-out and setting: the same measure for `CCOc1cc(-c2nc3ccccn3c2NCC2CCCO2)ccc1O` (stereo not drawn): -0.091 (active); for `Cc1ccc(O)c(-c2cc3ccccc3[nH]2)c1`: -0.46 (inactive).
On the same count and under the same terms, then `CC(=O)c1c(C)[nH]c(C(=O)N2CCN(C(=O)c3ccco3)CC2)c1C`, with -0.537 (inactive).
Same read-out and setting: the same measure for `O=S(=O)(c1ccc(Oc2ccc(-c3nnco3)cc2)nc1)N1CCC(Cc2ccccc2)CC1`: -0.508 (inactive); for `O=C(Nc1ccccc1N1CCN(c2ccc(F)cc2)CC1)c1ccccc1`: -0.44 (inactive); for `Cc1cc(C)n2cc(CSc3nnnn3C)nc2n1`: -0.256 (inactive).

Another assay has the same target. The experiment in a line: KvBeta positive modulators, primary screen, biochemical, NADPH fluorescence (AID 623).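 Also: fluorescence intensity change per second fitted from 20 to 320 s.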 As to conditions: Recombinant KvBeta, NADPH fluorescence decrease slope, 10 min; at 10 µM; hits give low values.
Turning to `Cn1c(Cc2ccccc2)nnc1SCC(=O)N1CCOCC1`, the NADPH fluorescence slope is -4.7e-05 (inactive).
The same measure, in the same setting: then `CCOC(=O)N1CCN(C(=O)c2c(-c3ccccc3)noc2C)CC1`, with -4.8e-05 (inactive); and `Cc1csc(NC(=O)CCCSc2nc3ccccc3s2)n1`, with -2.4e-05 (inactive).
On the same count and under the same terms, then `COc1ccc(-c2nc(C#N)c(N3CCOCC3)o2)cc1OC`, with -1.9e-05 (inactive); and `COCCn1nnnc1CN1CCC(Cc2ccccc2)CC1`, with -6.1e-05 (inactive).
The same measure, in the same setting: then `c1cc2c(cc1Cn1cnnn1)OCO2`, with -6.9e-05 (inactive).
On to `O=C(OCCN1C(=O)c2ccccc2C1=O)c1ccc(S(=O)(=O)N2CCCCCC2)cc1`, for which the NADPH fluorescence slope is -2.9e-05 (inactive).
Still for that read-out and setting: the same measure for `CCCN(Cc1cc2cc(C)ccc2[nH]c1=O)C(=O)c1cccc(OC)c1`: -5.1e-05 (inactive); for `c1ccn2c(SCc3ccc4c(c3)OCCO4)nnc2c1`: 5.1e-06 (inactive).
On the same count and under the same terms, the same measure for `Cc1ccc(-n2c(Cn3cnc4ccccc43)nnc2SCC(=O)O)cc1`: 1.2e-06 (inactive); for `CSc1ccc(S(=O)(=O)Nc2cccc(F)c2)cc1`: -5.1e-05 (inactive); for `Cc1cc(NC(=O)CCCN2C(=O)c3cccnc3C2=O)no1`: 1.6e-05 (inactive).
For the compound `C=CCn1c(SCC(=O)NCC2CCCO2)nc2scc(-c3ccco3)c2c1=O` (stereo not drawn), the NADPH fluorescence slope is -0.000271 (active).
The same measure, in the same setting: the same measure for `CCOC(=O)N1CCC(NC(=O)CCN2C(=O)COc3ccccc32)CC1`: 1.7e-05 (inactive); for `Cc1cccc(Nc2nc(N)nc(CN3CCC(C(N)=O)CC3)n2)c1C`: -2.1e-05 (inactive); for `CC(NS(=O)(=O)c1ccc(F)cc1)C(c1cccs1)N1CCN(C)CC1` (stereo not drawn): -5.1e-05 (inactive).
For the compound `COC(=O)c1cccc(NC(=O)Cc2coc3cc(OC)ccc23)c1`, the NADPH fluorescence slope is -6.1e-06 (inactive).
On the same count and under the same terms, the same measure for `C[C@@H]1C[C@H](O)c2cc(Cl)ccc2N1`: -1.8e-05 (inactive).
Still for that read-out and setting: the same measure for `Cc1cccc(C)c1OCc1nnc(SCC(=O)Nc2ccccc2F)o1`: -3e-05 (inactive); for `COc1cc2c(=O)nc3n(c2cc1OC)C(c1ccccc1)N=C(N)N3` (stereo not drawn): -2.8e-05 (inactive); for `CC(=O)N1CCN(S(=O)(=O)c2cccc(C(=O)Nc3ccc4c(c3)CCC4)c2)CC1`: -4e-05 (inactive).
The same measure, in the same setting: the same measure for `Cn1c(=O)c(=O)n(C)c2cc(S(=O)(=O)N3CCCCC3)ccc21`: -7.3e-05 (inactive); for `O=C(COC(=O)C12CC3CC(CC(O)(C3)C1)C2)N1CCN(S(=O)(=O)c2ccc(Cl)cc2)CC1`: -1.9e-05 (inactive).
`O=S(=O)(c1ccc(S(=O)(=O)N2CCN3CCCC3C2)cc1)N1CCCC1` (stereo not drawn): the NADPH fluorescence slope is -3.4e-05 (inactive).
On the same count and under the same terms, then `CC(C)CC1NC(=O)N(CC(=O)N2CCN(S(=O)(=O)c3ccc(Cl)cc3)CC2)C1=O` (stereo not drawn), with 4.2e-06 (inactive); and `CCN(C1CCCCC1)S(=O)(=O)c1ccc(S(=O)(=O)N2CCN(CCC#N)CC2)cc1`, with -1.5e-05 (inactive).
The same measure, in the same setting: then `C=CCOc1nc2c(c(=O)n(C)c(=O)n2C)n1C`, with -4.9e-05 (inactive); and `Cn1nnnc1SCC(=O)N1CCN(c2cccc(Cl)c2)CC1`, with -2.9e-06 (inactive).
Still for that read-out and setting: then `Cn1c(=O)[nH]c(=O)c2c1ncn2CCN1CCOCC1`, with 1.1e-05 (inactive); and `Cc1cnn(Cc2ccccc2)c1N`, with -3.5e-05 (inactive); and `CCOc1ccc(-c2nc(C#N)c(NCc3ccc4c(c3)OCO4)o2)cc1`, with -4.4e-05 (inactive).
Turning to `N[C@@H](Cc1ccccc1)c1nnc2sc(SCc3ccccc3)nn12`, the NADPH fluorescence slope was -1.6e-06 (inactive).
Same read-out and setting: then `CCOC(=O)c1cc2sc(C)cc2n1C(C)C(=O)OCC` (stereo not drawn), with -3.9e-05 (inactive).
Still for that read-out and setting: the same measure for `CCn1nnc(NC(=O)c2ccccc2Br)n1`: -5.5e-05 (inactive); for `CCOc1cc(-c2nc3ccccn3c2NCC2CCCO2)ccc1O` (stereo not drawn): -2.7e-05 (inactive).
Same read-out and setting: then `Cc1ccc(O)c(-c2cc3ccccc3[nH]2)c1`, with -3.3e-05 (inactive); and `CC(=O)c1c(C)[nH]c(C(=O)N2CCN(C(=O)c3ccco3)CC2)c1C`, with 9e-06 (inactive).
As to `O=S(=O)(c1ccc(Oc2ccc(-c3nnco3)cc2)nc1)N1CCC(Cc2ccccc2)CC1`, the NADPH fluorescence slope is -5e-05 (inactive).
Regarding `O=C(Nc1ccccc1N1CCN(c2ccc(F)cc2)CC1)c1ccccc1`, the NADPH fluorescence slope was -3.4e-05 (inactive).
In the case of `Cc1cc(C)n2cc(CSc3nnnn3C)nc2n1`, the NADPH fluorescence slope is -4.3e-06 (inactive).
